Test results as given in PubChem BioAssay AID624257 (Broad Institute, 2012).
Measured potencies and affinities stand elsewhere. Values without a mark were called inactive.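 Rule for the calls: active = compound slowing PglD reaction, half-maximal concentration at most twice top tested dose, in every test run; inconclusive = test runs disagree, or weak flat or poorly fitted curves; inactive = the rest.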

Molecular target: PglD acetyltransferase (Campylobacter jejuni) (UniProt O86157)
Test: PglD acetyltransferase inhibitors, dose response, biochemical, DTNB absorbance, cherry-picked samples, set 2 (AID 624257)
Settings: Purified PglD, DTNB absorbance 412 nm, CoA release; series mostly up to 19.5 µM; activity change, negative = inhibition: at the top concentration

Chain of PglD acetyltransferase (Campylobacter jejuni) (O86157 1-203): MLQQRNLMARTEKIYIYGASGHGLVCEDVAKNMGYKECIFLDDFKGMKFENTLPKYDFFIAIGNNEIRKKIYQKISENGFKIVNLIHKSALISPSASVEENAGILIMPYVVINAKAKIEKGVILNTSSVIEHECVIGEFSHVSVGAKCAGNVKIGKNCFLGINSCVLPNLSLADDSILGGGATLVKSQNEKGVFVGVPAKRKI

| SMILES | activity change, negative = inhibition |
| --- | --- |
| C=CC1=C(C(=O)O)N2C(=O)[C@@H](NC(=O)/C(=N/OCC(=O)O)c3csc(N)n3)[C@H]2SC1 | -21.8% |
| CCn1c(SCc2nc3sc(C(=O)O)c(C)c3c(=O)[nH]2)nc2ccccc21 | -38.5% |
| CCc1ccc(N=C2NC(=O)/C(=C/c3cc(Br)c(OCC(=O)O)c(OC)c3)S2)cc1 | -7.94% |
